This is an account of results in PubChem BioAssay (NCI).

Structures are written as SMILES. The panel holds about 79,000 compounds, 15% with a hit somewhere; the sample as a whole holds those more often. A number with no mark means an inactive call. Activity calls are given as the source filed them. No stated cut-off is given here; in the data, active means growth inhibition above about 70%; inactive means the rest.

This assay in a line: NCI Yeast Anticancer Drug Screen. Data for the mlh1 rad18 strain (AID 175). Particulars: S. cerevisiae mlh1 rad18 strain growth inhibition; at 50.0 µM; stronger effect = higher value. The gist of the method:
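Yeast w/ defined DNA-repair lesions; compound exposure; growth vs vehicle controls → % inhibition.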
Regarding `COC(=O)[C@H]1O[C@H]1c1ccncc1`, the growth inhibition was 8.2%. With `O=[N+]([O-])c1ccc(NSc2ccccc2)cc1` the figure was 88.2% (active); with `OCCOCCO[P+]1(OCCOCCO)n2c3ccc2C(c2ccccc2)=C2C=CC(=N2)C(c2ccccc2)=c2ccc(n21)=C(c1ccccc1)C1=NC(=C3c2ccccc2)C=C1`, 85.8% (active). The value for `NCCSC1(O)C(=O)c2ccccc2-c2ccccc21` (stereo not given) was 98.8% (active). The value for `C/C=C(\C)C(=O)O[C@@H]1CC(C)(C)CC2C3=CCC4[C@]56CC[C@](O)(OC5)C(C)(C)C6CC[C@@]4(C)C3(C)CC[C@]21C(=O)O` (stereo not given in full) was 81.2% (active); that for `CSC(=S)NN=C1CCCCC1` was 90.8% (active). For the compound `O=C1c2ccccc2C(O)(C#Cc2ccccc2)c2cnccc21` (stereo not given), the growth inhibition is 97.8% (active). Regarding `CCCCCC(CCCCC)C(=O)O`, the growth inhibition is 79.5% (active).

Regarding `CC(C)(N=Nc1ccc([N+](=O)[O-])cc1)[N+](=O)[O-]`, the growth inhibition was 96.7% (active). With `CCCCCCCCCCCCCC(=O)N1CCOCC1` the figure was 99.3% (active); with `CCOc1ccccc1-c1nc2c(s1)C(=O)c1ccccc1C2=O`, 91.8% (active).

Regarding `c1ccc2c(c1)C[n+]1ccc3ccccc3c1-c1c3ccccc3cc[n+]1C2`, the growth inhibition is 65.8%. With `Nc1cc2c(c[n+](CCCCCCCCCC[n+]3cc4c5ccccc5c(N)cc4c4ccccc43)c3ccccc23)c2ccccc12`, the growth inhibition is 83.6% (active). The value for `Cc1ccc(N=C(N)NN=C(c2ccc(Cl)cc2)c2ccc(Cl)cc2)cc1` was 50.3%; that for `O/N=C(/C[n+]1csc2ccccc21)c1ccccc1` was 48%. Turning to `COc1ccc(C2Oc3c(cccc3OC)C=C2[N+](=O)[O-])cc1` (stereo not given), the growth inhibition is 44%.

Take `O=C(O)c1c2c(cc3c1CC1(Cc4cc5c(cc4C1=O)CCC5)C3)CCC2` (stereo not given): the growth inhibition is 86.5% (active). With `CSc1ncnc2ncn(C3OC(CO)C(O)C3O)c12` (stereo not given) the figure was 12.5%. The value for `CC1SC(=S)N(c2ccc(Cl)cc2)C1=O` (stereo not given) was 71.8% (active); that for `CCOC(=O)C(C(C)=O)C1=C(Cl)C(=O)c2ccccc2C1=O` (stereo not given) was 99.3% (active). Turning to `CC(C)(C)c1cc(C(O)(C(F)(F)F)C(F)(F)F)c(S)c(C(O)(C(F)(F)F)C(F)(F)F)c1`, the growth inhibition was 99% (active). As for `O=[N+]([O-])C1C(c2ccccc2)CC=CC1N1CCCC1` (stereo not given), the growth inhibition was 98.2% (active). The value for `COc1ccc2nc3cc(Cl)ccc3c(NCCNc3c4ccc(Cl)cc4nc4ccc(OC)cc34)c2c1` was 97.3% (active); that for `CCN(CC)CCNc1nc(N)c2nc(-c3ccccc3)c(-c3ccccc3)nc2n1` was 85.8% (active). On to `CC(=O)OCC(=O)[C@@]1(O)CC[C@H]2[C@@H]3CCC4=CC(=O)C=C[C@]4(C)[C@@]3(F)[C@@H](O)C[C@@]21C`, for which the growth inhibition was 15.6%.

As to `O=Cc1cc(S(=O)(=O)c2ccc(O)c(C=O)c2)ccc1O`, the growth inhibition was 98.6% (active). On to `OCc1cccc2c1Oc1ccccc1S2`, for which the growth inhibition is 2.9%.

Turning to `O=C(CCN1CCCC1)c1ccc(Oc2ccc(F)cc2)cc1`, the growth inhibition was 63.4%.

With `Cc1ccccc1N1CCN(c2c3c(nc4ccccc24)CCCCC3)CC1`, the growth inhibition was 96.5% (active). With `CNC(Cc1ccccc1)c1ccc(OC)c2ccccc12` (stereo not given) the figure was 21.6%; with `CCCCN(CCCC)Cc1ccc(NC(C(=O)c2ccccc2)c2ccccc2)cc1` (stereo not given), 98.7% (active); with `CCS(=O)(=O)/C=C(\C#Cc1ccccc1)c1ccccc1`, 92.2% (active). Regarding `CN(C)c1c([N+](=O)[O-])cc(N2C(=O)C=CC2=O)cc1[N+](=O)[O-]`, the growth inhibition is 90.7% (active).

For the compound `CNC(=N)c1ccc(NC(=N)c2ccc(NC(=O)c3ccc(C(=O)Nc4ccc(C(=N)Nc5ccc(C(=N)NC)cc5)cc4)cc3)cc2)cc1`, the growth inhibition is 87.5% (active). On to `O=[N+]([O-])c1ccc(-c2nc3ccc(F)cc3[nH]2)o1`, for which the growth inhibition was 99.7% (active). With `CCCCCCC(=O)CC(SCCN)c1ccccc1Cl` (stereo not given) the figure was 98.8% (active); with `O=C(CC(c1ccccc1Cl)C(C(=O)O)c1ccccc1)c1ccccc1` (stereo not given), 92.1% (active).

Take `CC([N+](=O)[O-])C1(O)C(=O)c2cccc3cccc1c23` (stereo not given): the growth inhibition is 74.5% (active). With `CC(=O)N(C1=C(Cl)C(=O)c2ccccc2C1=O)c1ccc(Cl)cc1` the figure was 96.7% (active); with `CCOC(=N)CCCSSc1ccc(N=[N+]=[N-])cc1`, 99.2% (active).
